BoNT-F LC inh = BoNT/F light chain protease inhibitors, primary screen, biochemical, flow cytometry, MLPCN library | Multiplex microsphere protease cleavage assay | 0.22% of 360,000 active | AID 588497, 2011 | Botulinum neurotoxin type F light chain protease (Clostridium botulinum) | inhibition, % at 10 µM; in the data active = inhibition above about 35%, passing the limit was not always enough; inconclusive = no clear call, values can overlap the other calls
BoNT A protease = BoNT/A light chain protease inhibitors, primary screen, biochemical, flow cytometry, MLPCN library | Botulinum neurotoxin type A light chain protease (Clostridium botulinum A str. ATCC 3502) | multiplex microsphere protease substrate cleavage | inhibition, % at 10 µM | 0.17% of 360,000 active | AID 588499, 2011
Anthrax LF inh2 = Bacillus anthracis LF protease inhibitors, primary screen, biochemical, multiplex microsphere, MLPCN library; Lethal factor (Bacillus anthracis), P15917; multiplex microsphere protease cleavage assay; inhibition, % at 10 µM; 0.12% of 360,000 active; AID 588501, 2011
MazF activator = activators of E. coli MazEF toxin-antitoxin RNase, primary screen, biochemical, fluorescence, uHTS; 0.32% of 350,000 active; Endoribonuclease toxin MazF (Escherichia coli (strain K12)), P0AE70; activation, % at 20 µM; FAM/BHQ RNA-DNA oligo cleavage fluorescence, 5 h; in the data active = activation above about 50%
Target sequence (P0AE70 whole entry, looked up): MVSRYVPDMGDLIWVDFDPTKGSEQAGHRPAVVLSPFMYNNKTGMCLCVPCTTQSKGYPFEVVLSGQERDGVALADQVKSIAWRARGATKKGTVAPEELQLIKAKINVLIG
Bead autofluor = compound fluorescence in toxin protease inhibitor counterscreen; compound autofluorescence counterscreen, microsphere flow cytometry; active compounds read high; fluorescence intensity (no concentration beside the values); 3.1% of 360,000 active; in the data active = fluorescence intensity above about 16000; inconclusive = no clear call, values can overlap the other calls
Of the large screens only hits and unclear results are named; the others gave an inactive call. Shown are actives, neighbours in structure and some others; about 3.7% of the full set was active somewhere. Cut-off read from the data, not from the text of the source, unless noted: active = inhibition above about 30%; inconclusive = no clear call, values can overlap the other calls; inactive = below that.

N#CCCN(C(=O)COc1ccc(C#N)cc1)c1ccc(F)cc1	none
CC(C)(C)c1nc(CN2CCOCC2)ccc1O	Bead autofluor 21380
O=C(Nc1nccs1)c1nc[nH]c1C(=O)NCc1ccccc1	none
COc1ccc(C(=O)c2c(N)sc3c2CCN(C)C3)cc1	BoNT A protease 34
COCCN(CCOC)Cc1cc(=O)oc2cc(OC)ccc12	none (no result: MazF activator)
CCN(CC)CCn1c(NCc2ccco2)nc2ccccc21	Bead autofluor 21505
CS(=O)(=O)c1ccc(Cl)c(NC(=O)CCN2C(=O)NC3(CCCC3)C2=O)c1	none
Cc1cc(=O)[nH]c(SCC(=O)Nc2nc3c(s2)CCCC3)n1	none
O=C(NCc1ccc2c(c1)OCO2)c1ccc(CN2CCOCC2)cc1	Bead autofluor 16861
COc1cc(C2C(C#N)=C(N)Oc3c2oc(CO)cc3=O)ccc1OC(C)C (centres undefined)	BoNT A protease inconclusive, Bead autofluor 20218
Cn1c(-c2ccc(F)cc2)cnc1NCc1ccccc1	Bead autofluor 17208
Cc1ccc(C(=O)Nc2nc3ccccc3s2)s1	Bead autofluor 22825
CN(C)C(=O)Cn1c(=O)n(C)c2ccccc21	Bead autofluor 22347
CN(C)CC1(c2ccccc2)CCCC1	Bead autofluor 17486
COc1cccc(-c2nnn(CC(=O)NC3CCCC3)n2)c1OC	Bead autofluor 16511
CC1CN(S(=O)(=O)c2cccc(C(=O)Nc3ccc(N4CCCCC4)cc3)c2)CC(C)O1 (centres undefined)	none
O=C(CCCN1C(=O)c2ccccc2C1=O)Nc1ccc(S(=O)(=O)N2CCOCC2)cc1	BoNT A protease inconclusive, Bead autofluor 24200
CC(C)(C)OC(=O)NCCc1nnc(SCC(=O)Nc2ccc(Br)cc2)o1	BoNT-F LC inh inconclusive
COc1ccc(C2CC(c3ccccc3Cl)Nc3ncnn32)cc1OC (centres undefined)	none
COc1ccc2cc(C#N)c(SCC(=O)NNC(=O)Cc3ccccc3)nc2c1	Bead autofluor 19935
CCOC(=O)N1CCN(c2cc(N3CCN(CC)CC3)c(F)cc2[N+](=O)[O-])CC1C (centres undefined)	Bead autofluor 18259
COc1cccc2c1OCC(C(=O)Nc1nccs1)=C2	none
O=C(c1ccc(F)cc1)c1c[nH]c(C(=O)NCCCN2CCOCC2)c1	none
COC(=O)c1sc(NC(=O)COc2ccc(C)cc2)nc1C	Bead autofluor 20397
O=C(O)CCCC(=O)Nc1ccc(Br)cc1	Bead autofluor 23089
Cc1cccc(C(=O)OCC(=O)NC(=O)NC2CCCCC2)c1	none
O=C(NCC1CCCO1)c1cccc(C(=O)NCC2CCCO2)c1 (centres undefined)	BoNT-F LC inh inconclusive
CC1CCCC(C)N1C(=O)COC(=O)CSc1ccc(C(N)=O)cc1[N+](=O)[O-] (centres undefined)	Bead autofluor 21171
Cc1cc(C(=O)CSc2nnc(-c3ccccc3)n2C)c(C)n1C	Bead autofluor 22200
CCN(CC)C(=O)c1ccc2c(=O)n(Cc3ccc4c(c3)OCO4)c(=S)[nH]c2c1	none
COc1cccc(NC(=O)N(CCCN2CCOCC2)C(C)c2cc3ccccc3o2)c1 (centres undefined)	Bead autofluor 21426
CCc1ccc2c(c1)NC(=O)C2(C)Cc1ccc(C(F)(F)F)o1 (centres undefined)	none (no result: MazF activator)
COCCCNC(=O)c1ccc(C(=O)NCCCOC)cc1	Bead autofluor 22526
COc1ccc(C(=O)Nc2cc(C)on2)cc1	Bead autofluor 16745
O=C1c2cc([N+](=O)[O-])ccc2-c2cc(Br)c(N=C(NO)C(F)(F)F)cc21	none
O=c1[nH]c2cc3c(cc2cc1C(c1nnnn1Cc1ccccc1)N1CCN2CCCC2C1)OCCO3 (centres undefined)	none
CC(NC(=O)COC(=O)Cc1ccsc1)C1CC2CCC1C2 (centres undefined)	Bead autofluor 24292
Cn1c(CCNC(=O)c2ccco2)nc2cc(NS(=O)(=O)c3ccc(Cl)cc3)ccc21	Bead autofluor 21550
CCOc1cc(-c2nc(-c3ccc(C)nc3OCC)no2)cc(OCC)c1OCC	BoNT A protease inconclusive, Bead autofluor 23089
CCC(C)(C)c1nnc(NC(=O)CCC2CCCCC2)s1	none
Cc1cc(C)c(OCC(=O)OCC(=O)NCC2CCCCC2)c(C)c1	none
CCOC(=O)N1CCC(Nc2c(Nc3ccc(F)cc3)c(=O)c2=O)CC1	none
Cc1ccccc1-n1c(=O)c(C#N)cc2c(=O)n3ccccc3nc21	BoNT A protease inconclusive, Bead autofluor 21339
CC(C)c1c(C#N)c(N)nc(SCC(=O)c2cc3ccccc3oc2=O)c1C#N	none
COc1ccc(C2CC(C(F)(F)F)n3nc(CO)c(Cl)c3N2)cc1OC (centres undefined)	Bead autofluor 16477
O=C(Nc1cccc(NC(=O)C2C3CC4OC(=O)C2C4C3)c1)c1ccccc1 (centres undefined)	none
CCCS(=O)(=O)Nc1c(C(=O)OC)[nH]c2ccccc12	none
COCCNC(=O)NC(=O)COC(=O)Cc1ccc2c(c1)OCCO2	Bead autofluor 22511
CNC(=O)CSc1nnc(-c2ccncc2)n1Cc1ccccc1	Bead autofluor 16183
Cc1cc(Cl)ccc1OC(C)c1nnc(N)s1 (centres undefined)	Bead autofluor 16493
COc1cc2cc(CCOC(=O)c3ccco3)oc(=O)c2cc1OC	none
COCCn1c(COc2ccc(Cl)cc2)nnc1SCC(N)=O	Bead autofluor 22516
O=C(c1cc2ccccc2oc1=O)N(c1ccc(Cl)cc1)C1C=CS(=O)(=O)C1 (centres undefined)	none
CC(C)CC(=O)N1CCN(Cc2ccccc2Cl)CC1	none
Nc1ccccc1C(=O)NCCCN1CCN(c2cccc(Cl)c2)CC1	none
CCOc1ccc2cc(C#N)c(SCC(=O)N3CCC(C)CC3)nc2c1	Bead autofluor 23801
CCn1c(SCC(=O)NCc2cccs2)nnc1-c1cccs1	Bead autofluor 23563
CCCC(=O)Nc1ccc(C(=O)NCC2CCCO2)cc1 (centres undefined)	Bead autofluor 24245
COc1ccc(NC(=O)c2cccnc2Cl)c(S(=O)(=O)N2CCOCC2)c1	Bead autofluor 22564
Cc1cccc(OCC(=O)OC(C)CN2CCCCC2)c1 (centres undefined)	none
COc1ccc(OCCOC(=O)c2ccc(-n3cnnn3)cc2)cc1	none
